From PubChem BioAssay
Shown are actives, neighbours in structure and some others; about 1.1% of the full set was active somewhere.
miR-21 act – qHTS Assay for Modulators of miRNAs and/orActivators of miR-21 | AID 2288, 2010 | Potency, µM (highest dose often 38.3 µM), without a hit: at the top dose activity change, positive = activation, hits mostly activators | HeLa miR-21 FLuc reporter, luciferase, 48 h | 340,000 tested, under 10 active;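 also: % of control where 0% means no effect; miR-21 action dims this reporter so a rising signal means less miR-21 action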
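Compounds were titrated across several concentrations (up to approximately 40 uM) and incubated 48 hours with HeLa miR-21-FLuc reporter cells (miR-21 target sequence downstream of FLuc, endogenous miR-21). Readout was firefly luciferase luminescence after lytic detection reagent.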
TrxR1 inh – qHTS Assay for Inhibitors of Mammalian Selenoprotein Thioredoxin Reductase 1 (TrxR1): qHTS; Thioredoxin reductase 1, cytoplasmic (Rattus norvegicus), O89049; recombinant rTrxR1, NADPH fluorescence consumption, selenite substrate; Potency, µM (titrated, usually from 114 µM), for the others: top-dose activity change, negative = inhibition, hits mostly inhibitors; 390,000 compounds, 1% hits; AID 588453, 2011; also: potency is read from the fitted curve at half-maximal effect; % is scaled to controls: 0 for no effect and ±100 for the full control effect; nearly all actives have a fitted effect of over 65% in size
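Rat TrxR1 (90 nM in the dispensed reagent) was pre-reduced with 400 uM NADPH for 5 min at room temperature, then incubated with compound for 15 min. After 400 uM selenite was added, NADPH fluorescence (Ex 340/Em 450 nm) was followed for 8 min.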
TrxR1 substrate – qHTS Assay for Substrates of Mammalian Selenoprotein Thioredoxin Reductase 1 (TrxR1): qHTS | 390,000 compounds, 0.01% hits | Potency, µM (top dose mostly 114 µM), for inactives: top-dose activity change, negative = substrate turnover | purified TrxR1 substrate turnover, NADPH consumption readout; also: potency is read from the fitted curve at half-maximal effect; % is scaled to controls: 0 for no effect and ±100 for the full control effect; nearly all actives have a fitted effect of over 50% in size
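Rat TrxR1, dispensed at 90 nM, was prereduced with 400 uM NADPH (final) for 5 min at ~22 deg C, then incubated with compound 15 min before 400 uM selenite. A first-read NADPH fluorescence drop versus no-compound background flagged substrates.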
PINK1 expr mod – A Quantitative High throughput Screen to Identify Chemical Modulators of PINK1 Expression; 410,000 compounds, 0.2% hits; PINK1 immunofluorescence, high-content cytometry, 24 h; Potency, µM (highest dose often 76.6 µM), without a hit: top-dose activation (PINK1 increase), usual class: activators; AID 624263, 2012; active = well fitted activation curve with a large enough effect; inconclusive = small, poorly fitted or top-dose-only effect; cell line not stated here; also: potency is read from the fitted curve at half-maximal effect; % of control where 0% means no effect; nearly all actives have a fitted effect of over 65% in size
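Stable cell line treated 24 h with compounds at 5 concentrations (CCCP controls), then fixed and immunostained for PINK1 plus nuclear and cell stains; PINK1 immunofluorescence quantified by laser-scanning microplate cytometry.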
GALK inh – qHTS Assay for Inhibitors of Human Galactokinase (GALK). P51570. Purified GALK, Kinase-Glo residual ATP luminescence. Potency, µM (titrated, usually from 57.5 µM), for the others: at the highest dose activity change, negative = inhibition, hits mostly inhibitors. 270,000 compounds, 0.007% hits. AID 1868, 2009; also: potency is read from the fitted curve at half-maximal effect; % is scaled to controls: 0 for no effect and ±100 for the full control effect
Target sequence (P51570 whole entry, looked up): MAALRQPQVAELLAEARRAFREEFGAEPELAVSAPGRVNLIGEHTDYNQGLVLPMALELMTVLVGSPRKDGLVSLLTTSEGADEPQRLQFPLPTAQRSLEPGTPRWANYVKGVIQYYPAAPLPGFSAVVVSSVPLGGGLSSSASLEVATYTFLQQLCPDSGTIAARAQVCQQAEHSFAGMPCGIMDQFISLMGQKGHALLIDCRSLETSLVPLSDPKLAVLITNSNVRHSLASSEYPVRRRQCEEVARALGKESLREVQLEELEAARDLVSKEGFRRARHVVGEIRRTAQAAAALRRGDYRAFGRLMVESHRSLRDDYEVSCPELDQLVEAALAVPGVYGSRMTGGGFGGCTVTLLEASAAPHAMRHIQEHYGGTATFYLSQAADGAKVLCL
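Kinase-Glo Plus luminescence measured ATP left after a 1 h room-temperature reaction. The reaction used 5 nM GALK, 100 uM galactose and 35 uM ATP at pH 8.0 (20 mM HEPES, 5 mM MgCl2, 60 mM NaCl, 1 mM DTT, 0.01% BSA).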
* = called active by the depositor; i = inactive; ? = inconclusive; · = not tested or not shown; [ ] = another dose, or the depositor's remark. Unless noted, calls follow the shape of the dose curve; as a rule, active = well fitted curve in the direction sought with a large enough effect; inconclusive = small, poorly fitted or top-dose-only effect, or another doubt; inactive = no such curve, though single readings can be large; an effect the other way counts as inactive or inconclusive.

SMILES	miR-21 act	TrxR1 inh	TrxR1 substrate	PINK1 expr mod	GALK inh
CC(=O)c1ccc(-n2c(CCC(=O)O)ccc2-c2cccs2)cc1	-15%	32µM*	3%	0%	-1%
CC(=O)n1cc(N(C(=O)CCl)c2ccc(Cl)cc2)c2ccccc21	?	0.71µM*	-3%	-1%	-2%
CCOc1ccc(NC(=O)c2oc3ccccc3c2NC(=O)CC)cc1	-40%	·	·	·	-5%
CCOC(=O)c1sc2ccccc2c1OC(=O)c1ccc(C)cc1	-5%	7%[57.1 µM]	-21%[57.1 µM]	2%	0%
O=C(/C=C/c1ccco1)Nc1cccnc1Cl	-54%	16µM*	1%	1%	-1%
C=C(C1=CCN(S(=O)C(C)(C)C)[C@H]1CCO)c1ccccc1 (stereo partly drawn)	·	?	2%	-1%	·
O=S(=O)(Nc1c(Br)cc(Br)c2cccnc12)C1CCCCC1	·	-11%	1%[0.457 µM]	0%	·
Cc1n[nH]c(=S)n1/N=C/c1ccc(OCc2ccc(Cl)cc2Cl)cc1	-64%	-1%	6%	7%	0%
Cc1cc(=O)n2c(C(=O)Nc3ccc(C(=O)OC(C)C)cc3)c(C(=O)Nc3ccccc3)sc2n1	1%	50µM*	-2%	1%	0%
O=C(O)C(Oc1ccc2cc(-c3ccc(Cl)cc3)c(=O)oc2c1)c1ccccc1 (stereo not drawn)	1%	45µM*	i	5%	1%
COc1cc(C(=O)ON=C2C=C(C)C(=O)C(C)=C2)cc(OC)c1OC	-6%	-21%	-4%	24%	0%
COc1ccc(/C=C2\SC(=S)N(CCC(=O)NC3=NCCS3)C2=O)cc1OC	20%	14%[57.1 µM]	7%[57.1 µM]	8%	·
CCc1ccccc1NC(=O)c1cnn2c(C(F)(F)F)cc(-c3ccc(OC)c(OC)c3)nc12	-3%	-3%	-3%	0%	·
CC(=O)NC1CCCC1C#N (stereo not drawn)	·	14%	4%	0%	·
Oc1ccc(NCc2ccccc2OCc2ccccc2Cl)cc1	23%	32µM*	-9%	2%	·
CCN1CC=C2C(C#N)=C(N)C(C#N)(C#N)C(CCc3ccccc3)C2C1 (stereo not drawn)	-3%	-31%	93%	10µM*	2%
COc1ccc(C2=NOC(C(=O)NCc3ccc(F)cc3)C2)cc1OC (stereo not drawn)	22%	18%	10%	2.8µM*	1%
CSc1nc(N(C)CCO)c2sc3nc(-c4ccco4)c4c(c3c2n1)CCC4	-7%	7.1µM*	4%	-1%[38.3 µM]	1%
CCOC(=O)c1ccc(Nc2nc3ccc(C(=O)c4ccccc4)cc3n3c(C)nnc23)cc1	5%	1%	-6%	-1%	·
O=[N+]([O-])c1c(NCCO)cc(N2CCC3(CC2)OCCO3)c2nonc12	-6%	-7%	-17%	3%	1%
Oc1ccc(CN2CCN(Cc3ccccc3)CC2)c2cccnc12	0%	14µM*	-2%	-1%	2%
COc1ccc(OC)c(C2=NOC(C(=O)NCc3ccco3)C2)c1 (stereo not drawn)	18%	28µM*	4%	12%	2%
Cc1cccc(C)c1NC(=S)NC(=O)CCc1ccccc1	0%	3.5µM*	-2%[57.1 µM]	14%[38.3 µM]	-5%
Cc1ccc(SC2=C(N(C)C)C(=O)c3ccccc3C2=O)cc1	·	7.9µM*	-6%	10%	·
Cc1ccccc1NCc1ccc(O)c2ncccc12	?	0.63µM*	8%	11µM*	-2%
SMILES	miR-21 act	TrxR1 inh	TrxR1 substrate	PINK1 expr mod	GALK inh
CN(C)/N=C/c1ccc(Sc2ccc([N+](=O)[O-])cc2[N+](=O)[O-])o1	-10%	50µM*	-5%	8%	0%
CN(c1ccccc1)S(=O)(=O)CS(=O)(=O)N(C)c1ccccc1	·	-13%	-13%	-1%	·
Cc1ccccc1Nc1c(-c2ccc(O)cc2)nc2c(C)cccn12	-4%	6%	144%	-1%	·
O=C(c1ccco1)N1CCN(C(=O)c2ccc(-c3ccc([N+](=O)[O-])cc3)o2)CC1	·	7.1µM*	-12%	0%	·
CCCC(O)(CCN1CCOCC1)c1ccc(Cl)cc1 (stereo not drawn)	-2%	?	5%	0%	-1%
Cc1cc(NC(=O)CS(=O)(=O)c2cn(Cc3cccc(C(F)(F)F)c3)c3ccccc23)no1	·	·	·	8%	·
O/C(=C\c1nc2ccccc2[nH]1)c1cccs1	-46%	45µM*	4%	1%	0%
O=C(NCc1cccnc1)c1cnn(-c2ncc3c(n2)-c2ccccc2CCC3)c1C1CC1	·	·	·	0%	·
CS(=O)(=O)N1CCN(c2ccc(NC(=O)c3ccc(-c4ccc(Cl)cc4)o3)cc2)CC1	-1%	20%	11%	14µM*	0%
CC(=O)NC(=O)NC1OC(=O)C(Cl)=C1Cl (stereo not drawn)	1%	1.6µM*	-2%	-2%	7%
O=C1C2C3C=CC(C4CC34)C2C(=O)N1/N=C/c1ccc(-c2cccc([N+](=O)[O-])c2)o1 (stereo not drawn)	7%	3%[57.1 µM]	-14%	1%	0%
Oc1cc(-c2ccc(N3CCCCC3)nc2)cc2cccnc12	·	1%	16%	13µM*	·
O=C(Cn1ncc(Cl)c(Cl)c1=O)NC1CCS(=O)(=O)C1 (stereo not drawn)	1%	13µM*	-2%	12%	7%
CCOC(=O)N1CCN(C(=O)C2CCN(C(=O)c3ccccc3C)CC2)CC1	·	2.5µM*	6%	0%	·
O=C(CC(C(=O)O)n1ccnc1)c1ccc(Cl)cc1 (stereo not drawn)	·	1.8µM*	1%	0%	·
COCCCn1c(CCC(=O)O)ccc1-c1cccs1	-2%	?	65%[57.1 µM]	-2%	-1%
CCN(CC)c1ccc(/C=C2/SC(=O)N(C(C)C)C2=O)o1	?	3.2µM*	0%	10%	2%
COc1ccc2[nH]cc(C(=O)CNc3nccs3)c2c1	·	9%	6%	0%	·
COc1cn(CC(=O)Nc2ccc(C)cc2)c(CN2CCCCC2)cc1=O	-1%	2%[57.1 µM]	-1%[57.1 µM]	-1%	·
NC(=O)COc1ccc2cc(-c3ccccc3)c(=O)oc2c1	-43%	?	309%	0%	8%
Cc1ccc(OCCNC(=O)/C=C/c2ccco2)cc1C	-3%	11µM*	4%	1%	1%
